Experimental data published in PubChem BioAssay AID1159580 (chemical genetic matrix, 2015).
Screen size: about 5,500 compounds; about 2,000 (36%) were called active. Another 18% or so got no clear call; they are omitted. No stated cut-off is given here; in the data, active means normalized growth mostly below about 0.91 (no sharp cut-off); inconclusive means no clear call, values can overlap the other calls; inactive means mostly above about 0.92. Some of the results follow.

Test: chemical genetic growth profiling, strain panel (AID 1159580);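 further: tested at 20 µM; growth read once vehicle control cultures reached saturation at 30 °C; 1 = growth at the plate median or of vehicle wells; lower values mean less growth of the strain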
Conditions: growth OD

Measured: normalized growth

CO[C@@]12[C@@H]3NC3CN1C1=C(C(=O)C(N)=C(C)C1=O)[C@@H]2COC(N)=O (some centres not stated)
inactive: S. cerevisiae deletion strains, locus YJR075W, strain HOC1, hits give low values 0.995 | S. cerevisiae deletion strains, locus YKL009W, strain mrt4, hits give low values 0.964 | S. cerevisiae deletion strains, locus YKL068W, hits give low values 0.984 | S. cerevisiae deletion strains, locus YKL085W, strain MDH1 (second series), hits give low values 0.983 | S. cerevisiae deletion strains, locus YKL085W, strain MDH1, hits give low values 0.983 | S. cerevisiae deletion strains, locus YKL160W, strain elf1, hits give low values 0.974 | S. cerevisiae deletion strains, locus YKL190W, strain CNB1, hits give low values 1 | S. cerevisiae deletion strains, locus YKR001C, strain vps1, hits give low values 0.982 | S. cerevisiae deletion strains, locus YKR026C, strain gcn3, hits give low values 0.964 | S. cerevisiae deletion strains, locus YKR091W, strain srl3, hits give low values 0.959 | S. cerevisiae deletion strains, locus YLL001W, strain dnm1, hits give low values 0.929 | S. cerevisiae deletion strains, locus YLL026W, hits give low values 0.977 | S. cerevisiae deletion strains, locus YLL041C, strain sdh2, hits give low values 0.977 | S. cerevisiae deletion strains, locus YLR027C, strain aat2, hits give low values 0.953 | S. cerevisiae deletion strains, locus YLR039C, strain RIC1, hits give low values 1.01 | S. cerevisiae deletion strains, locus YLR058C, strain SHM2, hits give low values 0.999 | S. cerevisiae deletion strains, locus YLR102C, strain apc9, hits give low values 0.986 | S. cerevisiae deletion strains, locus YLR113W, strain HOG1, hits give low values 0.973 | S. cerevisiae deletion strains, locus YLR221C, strain rsa3, hits give low values 1.01 | S. cerevisiae deletion strains, locus YLR258W, strain gsy2, hits give low values 0.992 | S. cerevisiae deletion strains, locus YLR262C, strain YPT6 (second series), hits give low values 0.938 | S. cerevisiae deletion strains, locus YLR262C, strain YPT6, hits give low values 0.947 | S. cerevisiae deletion strains, locus YLR268W, strain sec22, hits give low values 1.01 | S. cerevisiae deletion strains, locus YLR320W, strain mms22, hits give low values 1.01 | S. cerevisiae deletion strains, locus YLR330W, strain CHS5, hits give low values 0.987 | S. cerevisiae deletion strains, locus YLR342W, strain FKS1 (second series), hits give low values 1 | S. cerevisiae deletion strains, locus YLR342W, strain FKS1, hits give low values 0.952 | S. cerevisiae deletion strains, locus YLR357W, strain rsc2, hits give low values 0.961 | S. cerevisiae deletion strains, locus YLR370C, strain arc18, hits give low values 0.96 | S. cerevisiae deletion strains, locus YLR371W, strain rom2, hits give low values 0.961 | S. cerevisiae deletion strains, locus YLR384C, strain iki3, hits give low values 0.953 | S. cerevisiae deletion strains, locus YLR418C, strain cdc73, hits give low values 1.05 | S. cerevisiae deletion strains, locus YML016C, strain PPZ1, hits give low values 1 | S. cerevisiae deletion strains, locus YML032C, strain rad52, hits give low values 0.96 | S. cerevisiae deletion strains, locus YML120C, strain ndi1, hits give low values 0.94 | S. cerevisiae deletion strains, locus YML124C, strain tub3, hits give low values 0.979 | S. cerevisiae deletion strains, locus YMR058W, strain fet3, hits give low values 0.942 | S. cerevisiae deletion strains, locus YMR078C, strain ctf18, hits give low values 0.975 | S. cerevisiae deletion strains, locus YMR125W, strain sto1, hits give low values 0.982 | S. cerevisiae deletion strains, locus YMR129W, hits give low values 0.975 | S. cerevisiae deletion strains, locus YMR205C, strain PFK2, hits give low values 0.996 | S. cerevisiae deletion strains, locus YMR223W, strain ubp8, hits give low values 0.977 | S. cerevisiae deletion strains, locus YMR231W, strain pep5, hits give low values 0.949 | S. cerevisiae deletion strains, locus YMR263W, strain SAP30, hits give low values 1.01 | S. cerevisiae deletion strains, locus YMR307W, strain GAS1, hits give low values 1.02 | S. cerevisiae deletion strains, locus YNL067W, strain RPL9B, hits give low values 1.02 | S. cerevisiae deletion strains, locus YNL071W, strain lat1, hits give low values 0.971 | S. cerevisiae deletion strains, locus YNL128W, strain TEP1, hits give low values 1 | S. cerevisiae deletion strains, locus YNL153C, strain GIM3, hits give low values 1.03 | S. cerevisiae deletion strains, locus YNL183C, strain NPR1, hits give low values 0.94 | S. cerevisiae deletion strains, locus YNL209W, strain ssb2, hits give low values 0.972 | S. cerevisiae deletion strains, locus YNL233W, strain BNI4, hits give low values 1.05 | S. cerevisiae deletion strains, locus YNL248C, strain rpa49, hits give low values 0.99 | S. cerevisiae deletion strains, locus YNL250W, strain rad50, hits give low values 0.975 | S. cerevisiae deletion strains, locus YNL271C, strain bni1, hits give low values 0.979 | S. cerevisiae deletion strains, locus YNL298W, strain CLA4, hits give low values 0.978 | S. cerevisiae deletion strains, locus YNL307C, strain MCK1, hits give low values 0.979 | S. cerevisiae deletion strains, locus YNL322C, strain KRE1 (second series), hits give low values 0.945 | S. cerevisiae deletion strains, locus YNL322C, strain KRE1, hits give low values 0.997 | S. cerevisiae deletion strains, locus YNR049C, strain mso1, hits give low values 0.978 | S. cerevisiae deletion strains, locus YNR052C, strain pop2, hits give low values 0.96 | S. cerevisiae deletion strains, locus YOL006C, strain TOP1, hits give low values 1.04 | S. cerevisiae deletion strains, locus YOL012C, strain htz1 0.963 | S. cerevisiae deletion strains, locus YOL147C, strain pex11, hits give low values 0.984 | S. cerevisiae deletion strains, locus YOR001W, strain rrp6, hits give low values 0.946 | S. cerevisiae deletion strains, locus YOR061W, strain CKA2, hits give low values 1.01 | S. cerevisiae deletion strains, locus YOR069W, strain VPS5, hits give low values 1 | S. cerevisiae deletion strains, locus YOR070C, strain gyp1, hits give low values 0.993 | S. cerevisiae deletion strains, locus YOR080W, strain dia2, hits give low values 0.968 | S. cerevisiae deletion strains, locus YOR083W, strain WHI5, hits give low values 0.94 | S. cerevisiae deletion strains, locus YOR106W, strain vam3, hits give low values 0.929 | S. cerevisiae deletion strains, locus YOR136W, strain idh2, hits give low values 0.981 | S. cerevisiae deletion strains, locus YOR144C, strain elg1, hits give low values 0.985 | S. cerevisiae deletion strains, locus YOR184W, strain ser1, hits give low values 0.948 | S. cerevisiae deletion strains, locus YOR231W, strain MKK1, hits give low values 0.982 | S. cerevisiae deletion strains, locus YOR265W, strain rbl2, hits give low values 0.963 | S. cerevisiae deletion strains, locus YOR270C, strain vph1, hits give low values 1 | S. cerevisiae deletion strains, locus YOR290C, strain snf2, hits give low values 0.998 | S. cerevisiae deletion strains, locus YOR316C, strain cot1, hits give low values 0.994 | S. cerevisiae deletion strains, locus YPL051W, strain arl3, hits give low values 0.985 | S. cerevisiae deletion strains, locus YPL055C, strain LGE1, hits give low values 1.02 | S. cerevisiae deletion strains, locus YPL078C, strain atp4, hits give low values 0.921 | S. cerevisiae deletion strains, locus YPL106C, strain sse1, hits give low values 0.951 | S. cerevisiae deletion strains, locus YPL240C, strain hsp82, hits give low values 0.979 | S. cerevisiae deletion strains, locus YPL241C, strain CIN2, hits give low values 0.998 | S. cerevisiae deletion strains, locus YPL256C, strain CLN2, hits give low values 0.971 | S. cerevisiae deletion strains, locus YPR119W, strain clb2, hits give low values 0.995 | S. cerevisiae deletion strains, locus YPR141C, strain kar3, hits give low values 0.983 | S. cerevisiae deletion strains, locus YPR163C, strain tif3, hits give low values 0.966 | S. cerevisiae deletion strains, locus YPR167C, strain met16, hits give low values 0.987 | S. cerevisiae deletion strains, strain wtn01, hits give low values 1.02 | S. cerevisiae strains, strain wild type, hits give low values 0.997
